According to the supplement of paper PMC10849652:
Of roughly 7,900 targets only a part is listed; those with a hit were picked by preference. About 0.6% of all pairs of compound and target were hits.

Columns and labels:
Test in all cases: log2 fold change, soluble protein after heating vs DMSO (PISA); higher = thermal stabilisation; K562 cells, 10 uM, 30 min; active = over 0.2 and 3.5 SD of the protein, either way, in both replicates (recomputed)
[1] = compound: CN1CCN(CCOc2cc(OC3CCOCC3)c3c(Nc4c(Cl)ccc5c4OCO5)ncnc3c2)CC1 [saracatinib]
Summary of the method: (§1)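 K562 cells at 2×10^6 cells/mL were given 10 μM compound for 30 min. Aliquots then went through 3 min of heating across 48°C-58°C, were pooled, and were extracted in PBS with 0.5% NP-40 at 4°C, and the supernatant after 21,000xg for 90 min was quantified by TMTpro 16plex LC-MS/MS with channel sums equalised. Thermal stability relative to control samples, from duplicates, is given as log2 fold change.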

[2] = compound: CN1CCN(c2nc(C3=C(c4c[nH]c5ccccc45)C(=O)NC3=O)c3ccccc3n2)CC1 [sotrastaurin]
Summary of the method: as §1

[3] = compound: CN1CC[C@H](c2c(O)cc(O)c3c(=O)cc(-c4ccccc4Cl)oc23)[C@H](O)C1 [alvocidib]
Summary of the method: as §1

[4] = compound: CN1CCc2c(c3ccccc3n2Cc2ccc(C(=O)NO)cc2)C1 [Tubastatin A]
Summary of the method: as §1

[5] = compound: CNC(=O)C1=CC=CC=C1NC2=NC(=NC=C2Cl)NC3=C(C=C(C=C3)N4CCOCC4)OC
Summary of the method: as §1

[6] = compound: CNC(=O)c1ccc(Nc2ncc(C(F)(F)F)c(NCc3nccnc3N(C)S(C)(=O)=O)n2)cc1 [defactinib]
Summary of the method: as §1

[7] = compound: CNCc1ccc(-c2[nH]c3cc(F)cc4c3c2CCNC4=O)cc1 [rucaparib]
Summary of the method: as §1

[8] = compound: CNc1nc(-c2ccc3c(N)n[nH]c3c2)cc(N2C[C@@H](C(=O)NC3CCCCC3)CC[C@H]2C)n1
Summary of the method: as §1

[9] = compound: COC(=O)N[C@@H](C)CNc1nccc(-c2cn(C(C)C)nc2-c2cc(Cl)cc(NS(C)(=O)=O)c2F)n1 [encorafenib]
Summary of the method: as §1

[10] = compound: COC(=O)[C@H](CCSC)NC(=O)C1=C(C=C(C=C1)NC[C@H](CS)N)C2=CC=CC=C2
Summary of the method: as §1

[11] = compound: COC1=CC=C(C=C1)CN2C=CC3=C2C=C(C=C3)C(=O)NO
Summary of the method: as §1

[12] = compound: CON(C)C(=O)N1N=C(c2cc(F)ccc2F)S[C@@]1(CCCN)c1ccccc1 [filanesib]
Summary of the method: as §1

[13] = compound: CO[C@H]1C[C@@H]2CC[C@@H](C)[C@@](O)(O2)C(=O)C(=O)N2CCCC[C@H]2C(=O)O[C@H]([C@H](C)C[C@@H]2CC[C@H](n3cnnn3)[C@H](OC)C2)CC(=O)[C@H](C)/C=C(\C)[C@@H](O)[C@@H](OC)C(=O)[C@H](C)C[C@H](C)/C=C/C=C/C=C/1C [zotarolimus]
Summary of the method: as §1

[14] = compound: COc1cc(C(=O)O)ccc1NC(=O)[C@@H]1N[C@@H](CC(C)(C)C)[C@](C#N)(c2ccc(Cl)cc2F)[C@H]1c1cccc(Cl)c1F [idasanutlin]
Summary of the method: as §1

[15] = compound: COc1cc(Nc2ncc3c(n2)-c2ccc(Cl)cc2C(c2c(F)cccc2OC)=NC3)ccc1C(=O)O [alisertib]
Summary of the method: as §1

[16] = compound: COc1cc2nc(-c3cc(F)ccc3O)nc(N[C@@H]3CNC[C@H]3C(C)(C)O)c2cc1OC
Summary of the method: as §1

[17] = compound: COc1cc2ncnc(Nc3ccc(F)c(Cl)c3)c2cc1OCCCN1CCOCC1 [gefitinib]
Summary of the method: as §1

[18] = compound: COc1cccc2cc(-c3nc([C@H]4CC[C@H](C(=O)O)CC4)n4ncnc(N)c34)[nH]c12
Summary of the method: as §1

[19] = compound: CS(=O)(=O)CCNCc1ccc(-c2ccc3ncnc(Nc4ccc(OCc5cccc(F)c5)c(Cl)c4)c3c2)o1 [lapatinib]
Summary of the method: as §1

[20] = compound: CS(=O)(=O)N1CCN(Cc2cc3nc(-c4cccc5[nH]ncc45)nc(N4CCOCC4)c3s2)CC1 [pictilisib]
Summary of the method: as §1

Measured: log2 fold change

PARP16 isoform 3 (UniProt Q8N5Y8)
Chain of UniProt Q8N5Y8 (Q8N5Y8 whole entry, looked up): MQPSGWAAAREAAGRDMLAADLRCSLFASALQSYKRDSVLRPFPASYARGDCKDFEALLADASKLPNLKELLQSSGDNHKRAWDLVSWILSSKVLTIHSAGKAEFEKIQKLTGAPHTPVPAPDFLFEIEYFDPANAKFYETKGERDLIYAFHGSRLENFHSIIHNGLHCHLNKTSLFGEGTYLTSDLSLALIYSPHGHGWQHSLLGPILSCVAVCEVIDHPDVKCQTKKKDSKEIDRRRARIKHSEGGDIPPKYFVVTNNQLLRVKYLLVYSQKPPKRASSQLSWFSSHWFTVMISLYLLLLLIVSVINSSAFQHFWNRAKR
inactive: [1] 0.175 | [2] -0.038 | [3] -0.054 | [4] 0.005 | [5] -0.009 | [6] 0.046 | [7] 0.198 | [8] -0.042 | [9] -0.087 | [10] -0.005 | [11] -0.029 | [12] -0.13 | [13] 0.039 | [14] -0.056 | [15] -0.075 | [16] -0.097 | [17] 0.011 | [18] -0.03 | [19] 0.071 | [20] -0.008

PPP4R3B (UniProt Q5MIZ7)
inactive: [1] -0.008 | [2] -0.05 | [3] -0.11 | [4] 0.022 | [5] 0.057 | [6] -0.023 | [7] -0.065 | [8] -0.033 | [9] 0.014 | [10] 0.003 | [11] -0.01 | [12] -0.004 | [13] 0.014 | [14] -0.039 | [15] 0.048 | [16] 0 | [17] -0.034 | [18] -0.034 | [19] 0.047 | [20] 0.076

PIP4P2 (UniProt Q8N4L2)
Chain of UniProt Q8N4L2 (Q8N4L2 whole entry, looked up): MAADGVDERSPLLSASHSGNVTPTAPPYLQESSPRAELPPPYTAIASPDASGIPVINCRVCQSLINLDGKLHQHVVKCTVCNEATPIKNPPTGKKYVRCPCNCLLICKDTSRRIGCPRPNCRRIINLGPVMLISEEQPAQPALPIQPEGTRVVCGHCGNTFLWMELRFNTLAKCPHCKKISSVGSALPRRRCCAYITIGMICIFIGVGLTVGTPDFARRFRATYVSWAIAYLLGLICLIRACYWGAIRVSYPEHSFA
inactive: [1] 0.056 | [2] -0.003 | [3] -0.048 | [4] 0.072 | [5] -0.007 | [6] 0.004 | [7] -0.003 | [8] -0.106 | [9] -0.04 | [10] 0.093 | [11] 0.053 | [13] 0.027 | [14] 0.14 | [15] 0.022 | [16] 0.007 | [17] 0.009 | [18] -0.016 | [19] 0.03 | [20] 0.061
active: [12] -0.383

PCTP (UniProt Q9UKL6)
Chain of UniProt Q9UKL6 (Q9UKL6 whole entry, looked up): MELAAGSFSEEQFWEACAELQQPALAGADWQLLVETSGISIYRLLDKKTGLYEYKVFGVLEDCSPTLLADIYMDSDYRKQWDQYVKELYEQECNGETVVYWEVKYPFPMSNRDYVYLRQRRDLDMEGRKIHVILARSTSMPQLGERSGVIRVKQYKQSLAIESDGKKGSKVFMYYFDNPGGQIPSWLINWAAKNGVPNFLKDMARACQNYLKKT
inactive: [1] 0.083 | [2] -0.016 | [3] 0.014 | [4] -0.002 | [5] 0 | [6] -0.037 | [7] -0.056 | [8] 0.039 | [9] -0.032 | [10] 0.094 | [11] -0.007 | [12] -0.175 | [13] -0.066 | [14] 0.029 | [15] -0.081 | [17] -0.024 | [18] -0.031 | [19] 0.052
active: [16] -0.239 | [20] 0.392

PHF5A (UniProt Q7RTV0)
Chain of UniProt Q7RTV0 (Q7RTV0 whole entry, looked up): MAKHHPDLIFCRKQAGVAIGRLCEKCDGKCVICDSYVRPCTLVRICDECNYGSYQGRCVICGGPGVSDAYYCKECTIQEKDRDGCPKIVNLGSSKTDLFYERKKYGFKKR
inactive: [1] 0.069 | [2] 0.047 | [3] 0.045 | [4] -0.027 | [5] 0.05 | [6] 0.141 | [7] 0.04 | [8] -0.086 | [9] -0.017 | [10] 0.023 | [11] 0.014 | [12] 0.087 | [13] -0.024 | [14] 0.056 | [15] -0.033 | [16] 0.067 | [17] 0.003 | [18] 0.026 | [19] -0.051 | [20] 0.071

PCBP1 (UniProt Q15365)
Chain of UniProt Q15365 (Q15365 whole entry, looked up): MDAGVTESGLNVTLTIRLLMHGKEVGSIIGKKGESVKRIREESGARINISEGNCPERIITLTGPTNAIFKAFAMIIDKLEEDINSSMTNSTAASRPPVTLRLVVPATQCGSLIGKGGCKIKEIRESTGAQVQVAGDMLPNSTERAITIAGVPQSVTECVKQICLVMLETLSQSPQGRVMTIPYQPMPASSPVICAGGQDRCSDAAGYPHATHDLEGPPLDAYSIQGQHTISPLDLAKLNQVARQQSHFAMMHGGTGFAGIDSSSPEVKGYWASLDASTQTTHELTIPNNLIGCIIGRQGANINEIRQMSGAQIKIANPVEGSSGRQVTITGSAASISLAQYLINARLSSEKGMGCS
inactive: [1] 0.009 | [2] -0.073 | [3] -0.119 | [4] 0.013 | [5] -0.015 | [6] -0.151 | [7] -0.015 | [8] 0.03 | [9] 0.052 | [10] -0.034 | [11] 0.076 | [12] -0.036 | [13] 0.102 | [14] -0.044 | [15] -0.015 | [16] -0.014 | [17] -0.003 | [18] -0.003 | [19] -0.022 | [20] -0.036

PSMA3 (UniProt P25788)
Chain of UniProt P25788 (P25788 whole entry, looked up): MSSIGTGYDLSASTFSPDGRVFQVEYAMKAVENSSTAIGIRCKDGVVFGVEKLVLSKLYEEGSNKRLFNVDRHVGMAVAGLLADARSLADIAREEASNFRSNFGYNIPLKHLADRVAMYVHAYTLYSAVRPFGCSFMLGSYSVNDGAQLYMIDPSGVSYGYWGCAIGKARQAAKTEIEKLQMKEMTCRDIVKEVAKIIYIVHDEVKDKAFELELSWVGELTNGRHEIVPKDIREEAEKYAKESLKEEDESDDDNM
inactive: [1] 0.012 | [2] 0.038 | [3] -0.043 | [4] -0.006 | [5] 0.014 | [6] 0.048 | [7] -0.001 | [8] 0.02 | [9] 0.034 | [10] 0 | [11] 0.015 | [12] 0.034 | [13] 0.044 | [14] 0.019 | [15] -0.04 | [16] -0.079 | [17] -0.025 | [18] -0.003 | [19] 0.062 | [20] -0.053

PSMD7 (UniProt P51665)
Chain of UniProt P51665 (P51665 whole entry, looked up): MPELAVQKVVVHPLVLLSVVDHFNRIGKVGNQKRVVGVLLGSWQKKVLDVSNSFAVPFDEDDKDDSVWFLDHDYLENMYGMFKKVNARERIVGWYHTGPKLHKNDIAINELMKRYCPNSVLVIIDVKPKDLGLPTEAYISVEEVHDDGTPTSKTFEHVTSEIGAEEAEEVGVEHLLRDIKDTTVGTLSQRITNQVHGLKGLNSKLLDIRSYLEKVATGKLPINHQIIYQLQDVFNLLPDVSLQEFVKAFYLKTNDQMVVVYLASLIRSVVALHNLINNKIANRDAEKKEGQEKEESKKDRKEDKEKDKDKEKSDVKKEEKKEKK
inactive: [1] -0.018 | [2] -0.028 | [3] 0.088 | [4] 0.001 | [5] 0.015 | [6] 0.079 | [7] 0.063 | [8] 0.022 | [9] 0.03 | [10] 0.017 | [11] -0.059 | [12] 0.054 | [13] -0.014 | [14] 0.01 | [15] -0.032 | [16] -0.027 | [17] -0.049 | [18] -0.022 | [19] 0.089 | [20] -0.078

PSMC1 (UniProt P62191)
Chain of UniProt P62191 (P62191 whole entry, looked up): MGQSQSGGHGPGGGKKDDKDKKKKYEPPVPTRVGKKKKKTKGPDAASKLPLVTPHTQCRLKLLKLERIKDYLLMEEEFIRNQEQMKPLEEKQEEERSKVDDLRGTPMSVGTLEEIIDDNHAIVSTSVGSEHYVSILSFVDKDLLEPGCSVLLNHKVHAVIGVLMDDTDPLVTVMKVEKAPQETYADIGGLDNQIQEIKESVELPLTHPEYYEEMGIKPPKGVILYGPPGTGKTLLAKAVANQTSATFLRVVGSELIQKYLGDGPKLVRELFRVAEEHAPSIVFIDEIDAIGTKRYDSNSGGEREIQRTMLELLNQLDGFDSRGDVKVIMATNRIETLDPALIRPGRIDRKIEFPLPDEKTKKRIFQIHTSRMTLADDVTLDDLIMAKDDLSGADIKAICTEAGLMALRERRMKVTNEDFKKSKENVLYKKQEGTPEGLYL
inactive: [1] -0.062 | [2] -0.022 | [3] 0.057 | [4] -0.009 | [5] -0.019 | [6] 0.083 | [7] 0.043 | [8] 0.024 | [9] 0.022 | [10] -0.001 | [11] -0.062 | [12] 0.03 | [13] -0.013 | [14] 0.009 | [15] -0.049 | [16] -0.018 | [17] -0.05 | [18] -0.015 | [19] 0.054 | [20] -0.006

PGM3 isoform 4 (UniProt O95394)
Chain of UniProt O95394 (O95394 whole entry, looked up): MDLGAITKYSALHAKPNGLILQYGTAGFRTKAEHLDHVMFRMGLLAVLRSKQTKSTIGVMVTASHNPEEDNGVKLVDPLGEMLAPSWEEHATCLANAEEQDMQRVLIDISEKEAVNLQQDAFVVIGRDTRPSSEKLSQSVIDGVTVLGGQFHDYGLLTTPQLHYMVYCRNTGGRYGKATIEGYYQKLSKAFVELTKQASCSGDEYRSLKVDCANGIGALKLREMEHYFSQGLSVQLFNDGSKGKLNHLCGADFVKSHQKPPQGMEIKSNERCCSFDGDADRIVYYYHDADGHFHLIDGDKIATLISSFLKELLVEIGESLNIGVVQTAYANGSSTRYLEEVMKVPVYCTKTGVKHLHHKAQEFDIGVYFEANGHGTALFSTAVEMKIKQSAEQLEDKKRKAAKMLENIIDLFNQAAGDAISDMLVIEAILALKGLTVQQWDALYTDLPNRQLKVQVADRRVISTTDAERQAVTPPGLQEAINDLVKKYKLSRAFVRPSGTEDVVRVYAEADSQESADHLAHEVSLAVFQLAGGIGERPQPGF
inactive: [1] -0.028 | [2] -0.018 | [3] -0.062 | [4] 0.03 | [5] -0.011 | [6] -0.019 | [7] -0.013 | [8] 0.067 | [9] 0.024 | [10] -0.022 | [11] 0.052 | [12] -0.135 | [13] 0.007 | [14] -0.079 | [15] -0.007 | [16] 0 | [17] -0.028 | [18] -0.01 | [19] -0.014 | [20] -0.047

POP1 (UniProt Q99575)
Chain of UniProt Q99575 (Q99575 whole entry, looked up): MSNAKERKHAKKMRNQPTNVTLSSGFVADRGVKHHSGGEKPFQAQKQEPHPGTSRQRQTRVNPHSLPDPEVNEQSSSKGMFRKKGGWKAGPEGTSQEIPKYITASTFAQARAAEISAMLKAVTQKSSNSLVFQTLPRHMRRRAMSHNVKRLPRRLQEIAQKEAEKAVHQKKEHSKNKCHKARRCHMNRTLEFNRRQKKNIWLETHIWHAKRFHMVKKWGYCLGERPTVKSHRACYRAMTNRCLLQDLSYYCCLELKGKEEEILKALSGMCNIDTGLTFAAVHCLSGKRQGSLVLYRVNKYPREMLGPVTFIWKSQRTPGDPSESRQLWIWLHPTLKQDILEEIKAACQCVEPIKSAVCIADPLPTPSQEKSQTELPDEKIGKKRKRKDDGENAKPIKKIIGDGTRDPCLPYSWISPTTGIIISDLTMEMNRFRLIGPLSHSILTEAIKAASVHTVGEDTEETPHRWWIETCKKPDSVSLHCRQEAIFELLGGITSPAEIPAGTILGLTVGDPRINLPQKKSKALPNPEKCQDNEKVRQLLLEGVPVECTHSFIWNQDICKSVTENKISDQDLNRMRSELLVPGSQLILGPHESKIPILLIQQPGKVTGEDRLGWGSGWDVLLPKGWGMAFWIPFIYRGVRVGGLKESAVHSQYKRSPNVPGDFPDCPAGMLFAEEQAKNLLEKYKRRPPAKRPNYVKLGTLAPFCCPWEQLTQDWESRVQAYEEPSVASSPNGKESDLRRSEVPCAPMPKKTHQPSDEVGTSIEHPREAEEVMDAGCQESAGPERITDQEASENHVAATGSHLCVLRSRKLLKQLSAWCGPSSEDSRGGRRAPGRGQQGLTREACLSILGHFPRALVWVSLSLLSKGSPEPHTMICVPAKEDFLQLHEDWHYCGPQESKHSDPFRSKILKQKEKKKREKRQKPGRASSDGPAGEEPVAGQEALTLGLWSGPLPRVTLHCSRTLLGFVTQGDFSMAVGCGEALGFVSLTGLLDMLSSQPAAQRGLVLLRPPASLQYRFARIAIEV
inactive: [1] 0.077 | [2] -0.01 | [3] -0.049 | [4] 0.026 | [5] -0.002 | [6] -0.055 | [7] 0.014 | [8] 0.014 | [9] 0.006 | [10] 0.016 | [11] 0.025 | [12] -0.023 | [13] 0.033 | [14] -0.009 | [15] -0.054 | [16] -0.109 | [17] 0.012 | [18] 0.021 | [19] 0.084 | [20] -0.01

PRPF31 (UniProt Q8WWY3)
Chain of UniProt Q8WWY3 (Q8WWY3 whole entry, looked up): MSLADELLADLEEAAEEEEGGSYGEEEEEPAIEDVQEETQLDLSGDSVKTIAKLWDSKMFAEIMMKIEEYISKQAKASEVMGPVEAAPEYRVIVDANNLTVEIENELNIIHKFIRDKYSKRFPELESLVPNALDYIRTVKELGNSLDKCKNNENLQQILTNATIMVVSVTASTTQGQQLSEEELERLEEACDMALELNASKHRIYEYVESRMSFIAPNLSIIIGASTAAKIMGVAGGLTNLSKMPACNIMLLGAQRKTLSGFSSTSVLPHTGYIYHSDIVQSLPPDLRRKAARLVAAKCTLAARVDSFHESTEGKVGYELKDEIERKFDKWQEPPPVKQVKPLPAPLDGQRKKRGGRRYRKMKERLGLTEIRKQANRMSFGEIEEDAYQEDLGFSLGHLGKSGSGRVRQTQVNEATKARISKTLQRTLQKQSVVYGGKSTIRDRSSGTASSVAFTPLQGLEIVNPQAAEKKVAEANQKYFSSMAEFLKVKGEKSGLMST
inactive: [1] -0.093 | [2] -0.15 | [3] -0.193 | [4] 0.144 | [5] -0.033 | [7] -0.068 | [8] 0.033 | [9] 0.011 | [10] -0.037 | [11] 0.07 | [12] 0.006 | [13] -0.028 | [14] -0.053 | [15] 0.081 | [16] -0.393 | [17] 0.003 | [18] 0.024 | [19] 0.061 | [20] 0.139
active: [6] -0.456

PPT1 (UniProt P50897)
active: [12] -0.241
inactive: [1] -0.007 | [2] 0.029 | [3] 0.005 | [4] -0.038 | [5] 0.024 | [6] 0.024 | [7] 0.047 | [8] -0.019 | [9] -0.023 | [10] -0.002 | [11] 0.021 | [13] -0.043 | [14] 0.005 | [15] -0.041 | [16] -0.041 | [17] -0.03 | [18] 0.074 | [19] -0.038 | [20] 0.052

PHKA2 (UniProt P46019)
inactive: [1] 0.032 | [2] -0.085 | [3] -0.088 | [4] -0.021 | [5] 0.135 | [6] 0.012 | [7] -0.063 | [8] -0.009 | [9] -0.022 | [10] -0.03 | [11] -0.17 | [12] -0.055 | [13] 0.022 | [14] -0.104 | [15] -0.067 | [16] 0.064 | [17] -0.006 | [18] 0.025 | [19] -0.037 | [20] 0.078

PEX13 (UniProt Q92968)
active: [16] -0.318
inactive: [1] -0.067 | [2] -0.083 | [3] 0.022 | [4] 0.061 | [5] -0.061 | [6] -0.011 | [7] -0.058 | [8] 0.008 | [9] 0.047 | [10] -0.087 | [11] 0.028 | [12] -0.072 | [13] -0.129 | [14] -0.019 | [15] -0.037 | [17] -0.045 | [18] 0.115 | [19] -0.013 | [20] 0.009

QRSL1 (UniProt Q9H0R6)
Chain of UniProt Q9H0R6 (Q9H0R6 whole entry, looked up): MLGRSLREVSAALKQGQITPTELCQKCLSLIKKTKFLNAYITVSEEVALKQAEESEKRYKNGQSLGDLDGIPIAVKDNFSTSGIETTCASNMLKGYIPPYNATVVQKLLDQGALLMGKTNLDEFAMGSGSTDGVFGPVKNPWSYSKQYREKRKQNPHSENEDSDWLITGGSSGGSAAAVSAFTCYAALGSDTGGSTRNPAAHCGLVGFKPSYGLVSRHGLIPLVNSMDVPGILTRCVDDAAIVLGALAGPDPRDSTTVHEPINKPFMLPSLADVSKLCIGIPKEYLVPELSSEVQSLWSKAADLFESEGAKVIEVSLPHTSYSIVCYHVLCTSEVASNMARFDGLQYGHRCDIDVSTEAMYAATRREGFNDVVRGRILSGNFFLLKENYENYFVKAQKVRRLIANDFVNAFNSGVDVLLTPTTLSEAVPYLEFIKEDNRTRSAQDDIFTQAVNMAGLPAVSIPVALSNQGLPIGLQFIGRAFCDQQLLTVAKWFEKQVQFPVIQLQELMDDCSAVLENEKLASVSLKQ
inactive: [1] 0.033 | [2] 0.003 | [3] -0.103 | [4] 0.01 | [5] -0.023 | [6] -0.105 | [7] -0.047 | [8] 0.038 | [9] -0.017 | [10] -0.033 | [11] -0.01 | [12] -0.087 | [13] -0.028 | [14] -0.128 | [15] 0.022 | [16] -0.005 | [17] -0.007 | [18] 0.017 | [19] 0.003 | [20] 0.06
